# Experimental data taken from PubChem BioAssay AID434970 (Sanford-Burnham Center for Chemical Genomics, 2010).
# The whole screen tested about 11,000 compounds, of which about 310 (2.8%) were called active. No stated cut-off is given here; in the data, active means activity change below about -85%; inactive means the rest. For the sample, actives were picked, then their nearest neighbours and some compounds at random.
# System: intestinal alkaline phosphatase [Mus musculus]
# Test: mouse intestinal phosphatase enzyme activation – biochemical, luminescence, single concentration, confirmation (AID 434970)
# Details: purified mouse IAP, CDP-Star luminescence, 30 min, at 10 µM; activation factor: measured here: IAP activation factor, stronger effect = higher value; activity change, negative = activation: stronger effect = lower value
Structure (SMILES),activation factor,"activity change, negative = activation"
CCOc1ccc2nc(SCC(=O)N(C)C3CCS(=O)(=O)C3)[nH]c2c1 (stereo not drawn),0.928,7.2% (inactive)
Cc1ccc(NC(=S)NCCSc2ccc(Cl)cc2)cc1,1.45,-45.4% (inactive)
COC(=O)C[C@H](NC(=O)Cn1cnc2c(NCc3ccccc3)ncnc21)C(=O)OC,0.97,2.95% (inactive)
C=CCn1cc(CN2CCC(C(=O)Nc3cccc(-c4cccc(F)c4)c3)CC2)c(C)n1,2.94,-194% (active)
O=C(Nc1cccc(-c2cccc(F)c2)c1)C1CCN(Cc2ccc(CO)o2)CC1,1.64,-64.3% (inactive)
O=C(Nc1ccc2nc(-c3ccc4nc[nH]c4c3)[nH]c2c1)c1cccs1,1.05,-5.3% (inactive)
C=CCn1c(C)cc(C(=O)COC(=O)COc2ccccc2C#N)c1C,0.919,8.05% (inactive)
CC(=O)c1cccc(NC(=O)NC2CC3CCCC(C2)N3CC(C)C)c1 (stereo not drawn),1.22,-21.6% (inactive)
COc1ccc(Cl)cc1NC(=O)CCc1ccccc1,0.97,3% (inactive)
C[C@@H]1CN([C@@H](C)CO)C(=O)c2cc(NC(=O)Nc3ccccc3)ccc2O[C@H]1CN(C)C(=O)Nc1cccc2ccccc12,1.8,-79.6% (inactive)
COc1ccccc1NS(=O)(=O)c1cc(NC(=O)Nc2cccc(C)c2)ccc1N1CCCCC1,3.78,-278% (active)
Cn1cc(C(=O)c2ccccc2)cc1-c1nc2ccccc2n1C,1.13,-13.2% (inactive)
COC(=O)C1=NN(c2ccccc2)C2(S1)SC(C(C)=O)=C(C)N2c1ccccc1 (stereo not drawn),0.92,8% (inactive)
O=C(COc1c(F)c(F)cc(F)c1F)NC(=O)NC1CCCC1,1.08,-7.8% (inactive)
S=C(NCCC(c1ccccc1)c1ccccc1)Nc1ccccc1Cl,1.84,-84.1% (inactive)
O=C(c1cc(NC(=O)C23CC4CC(CC(C4)C2)C3)cc(NC(=O)C23CC4CC(CC(C4)C2)C3)c1)N1CCCCC1,2.06,-106% (active)
O=C1[C@@H](Oc2ccccc2)[C@@H](c2ccccc2)N1c1ccccc1,0.938,6.25% (inactive)
CC(=O)NC1CC2CCCC(C1)N2CC(=O)Nc1ccccc1 (stereo not drawn),1.09,-9.05% (inactive)
Cc1cc(C(=O)CSc2nnc(-c3cccc(F)c3)n2N)c(C)n1Cc1ccc2c(c1)OCO2,0.849,15.2% (inactive)
CCN(CC)S(=O)(=O)c1ccc(NC(=O)Cn2c(=O)sc3ccccc32)cc1,1.31,-30.9% (inactive)
COc1cc(NC(=O)NCC2CCN(Cc3ccccc3Cl)CC2)cc(OC)c1OC,2.47,-148% (active)
CC(C)OCCCNC(=O)C(=O)NCCCOC(C)C,0.962,3.8% (inactive)

Structure (SMILES),activation factor,"activity change, negative = activation"
Cc1cc(NC(=O)Nc2ccc(Cl)cc2)n(-c2ccccc2)n1,2.07,-107% (active)
FC(F)(F)c1ccc(NC(=S)NC2CCCCC2)cc1,1.25,-24.9% (inactive)
CN1CCN(C(CNS(=O)(=O)c2ccc(F)cc2)c2cccnc2)CC1 (stereo not drawn),1.1,-10.1% (inactive)
COc1ccc2[nH]c3c(N4CC(C)OC(C)C4)ncnc3c2c1 (stereo not drawn),1.17,-17.4% (inactive)
C=CCn1c(SCC(=O)Nc2cc(C)ccc2OC)nnc1-c1ccco1,1.07,-7.4% (inactive)
CCCCNC(=O)C1CCN(C/C(C)=C/c2ccccc2)CC1,1.02,-1.8% (inactive)
COc1ccc2c(CC(=O)OCC(=O)N3CCc4ccccc43)coc2c1,0.935,6.5% (inactive)
COc1ccc(NC(=O)Nc2ccc3c(c2)C(=O)N([C@H](C)CO)C[C@H](C)[C@@H](CN(C)S(=O)(=O)c2ccc(OC)cc2)O3)cc1,1.77,-77.3% (inactive)
CCc1cc(Cn2nc(-c3ccccc3)cc2C(=O)NCc2ccccc2OC)on1,1.99,-99.1% (active)
O=C(NC1CCCCC1)N1CCN(c2ccccc2)CC1,0.931,6.95% (inactive)
CCNc1nc(NC(C)(C)C)nc(SC(C(C)=O)C(C)=O)n1,1.04,-4.2% (inactive)
CCn1cc(CN2CCC(C(=O)Nc3cccc(-c4cccc(Cl)c4)c3)CC2)cn1,4.29,-329% (active)
COc1ccc(C2/C=C\CN(S(=O)(=O)c3ccc(C)cc3)CC(=O)N2Cc2cccc(F)c2)cc1 (stereo not drawn),1.08,-8% (inactive)
O=C(Nc1ccccc1)Nc1nc(-c2ccc(F)cc2)cs1,1.62,-62.5% (inactive)
CC(C)(C)N(NC(=O)Nc1ccc(Cl)c(Cl)c1)C(=O)c1ccccc1,3.95,-295% (active)
COCCNC(=O)Cn1c(=O)n(Cc2ccco2)c(=O)c2ccccc21,1.06,-6.35% (inactive)
CC(=O)Nc1cccc(NC(=O)Nc2ccc(C)c(Cl)c2)c1,1.9,-89.6% (inactive)
OC[C@@H]1[C@@H](c2ccc(F)cc2)C(c2cccc(Cl)c2)=NN1c1ccccc1,1.96,-96.2% (inactive)
O=C(c1ccc(F)cc1)N1CCN(c2cc(=O)[nH]nc2-c2ccccc2)CC1,1.17,-17.4% (inactive)
CC[C@]12c3[nH]c4cc(CCC(=O)N(C)C)ccc4c3CCN1C(=O)[C@@H](CC(=O)NCC13CC4CC(CC(C4)C1)C3)C[C@@H]2C(=O)N1CCN(C(=O)C2CC2)CC1,1.15,-14.6% (inactive)
Cc1cc(C)cc(NC(=S)NCc2ccc3c(c2)OCO3)c1,1.81,-80.9% (inactive)
CCCCSCCCNC(=O)Nc1ccc(CC)cc1,1.39,-38.9% (inactive)
